Hits are enriched below; roughly 1.4% of the tested compounds scored in any of these assays.
BJeLR viability: kills HRASV12-expressing BJeLR cells. BJeLR (HRASV12) viability, CellTiter-Glo ATP luminescence, 48 h. inhibition, % (concentration not given with the values). actives 0.17% (n = 300,000). AID 1554; in the data active = inhibition above about 50%
MazF activator: activators of E. coli MazEF toxin-antitoxin RNase; P0AE70; FAM/BHQ RNA-DNA oligo cleavage fluorescence, 5 h; activation, % at 20 µM; actives 0.32% (n = 350,000); AID 504720; in the data active = activation above about 50%
Target sequence (P0AE70 whole entry, looked up): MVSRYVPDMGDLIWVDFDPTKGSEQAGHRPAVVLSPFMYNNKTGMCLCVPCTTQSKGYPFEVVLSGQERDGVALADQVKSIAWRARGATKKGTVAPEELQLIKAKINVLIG
SARS 3CLpro inh: SARS-CoV 3CLpro protease inhibition; P0C6X7; recombinant SARS-CoV 3CLpro, quenched FRET peptide cleavage; inhibition, % at 6 µM; actives 0.14% (n = 290,000); AID 1706; in the data active = inhibition above about 12%
VHR inh abs: DUSP3 (human) phosphatase inhibition | P51452 | recombinant VHR phosphatase, pNPP absorbance | inhibition, % at 13.3 µM | actives 0.52% (n = 290,000) | AID 1654; in the data active = inhibition above about 50%
Target sequence (P51452 whole entry, looked up): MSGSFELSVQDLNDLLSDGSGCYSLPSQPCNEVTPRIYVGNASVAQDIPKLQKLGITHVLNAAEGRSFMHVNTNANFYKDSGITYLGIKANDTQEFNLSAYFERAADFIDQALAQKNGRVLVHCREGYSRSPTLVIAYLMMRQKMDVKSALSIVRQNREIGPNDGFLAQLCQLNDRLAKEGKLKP
CCHF vOTU inh: CCHFV vOTU protease inhibition. Pep-AMC fluorescence. inhibition, % at 11.5 µM. actives 0.55% (n = 370,000); in the data active = inhibition above about 30%; also: 0% = vehicle wells with enzyme and 100% = no enzyme wells
The depositor's hits bear a star; nt = no result given.

SMILES	BJeLR viability	MazF activator	SARS 3CLpro inh	VHR inh abs	CCHF vOTU inh
COc1ccc(/C(O)=C2/C(=O)C(=O)N(CCCN(C)C)C2c2cccc(Cl)c2)cc1OC (stereo not drawn)	-23	7	5	8	34*
Cc1cccc(C)c1-n1nnnc1SCC(=O)c1c(N)n(C2CC2)c(=O)[nH]c1=O	nt	55*	nt	nt	1
Oc1c(N=Nc2ccccn2)ccc2ccccc12	61*	3	-1	26	3
CCC(=O)Oc1ccc(C2NC(=O)c3ccccc3O2)cc1OC (stereo not drawn)	-1	-4	0	60*	-4
O=S1(=O)CC2c3ccccc3CCN2CN1Cc1ccccc1 (stereo not drawn)	nt	nt	nt	nt	-7
COc1ccc2cc(C(=O)C3CCCN(Cc4cnc(N5CCOCC5)s4)C3)ccc2c1 (stereo not drawn)	6	-1	3	52*	-10
Cc1cc2oc(=O)cc(CNc3ccccc3F)c2cc1O	9	9	0	13	9
O=C1NC(=O)N(Cc2cccs2)C(=O)/C1=C/c1ccc(N2CCOCC2)cc1	-2	-22	3	8	18
COc1ccc(CCN2CC(C(=O)NCCc3cccc(F)c3)CCC2=O)cc1 (stereo not drawn)	4	-7	2	-24	-10
Nc1nnc(-c2ccco2)s1	-9	-3	0	-16	3
CC(=O)Nc1ccc(N/C=C/C(=O)c2ccc(Cl)cc2)cc1	-5	57*	5	8	-4
COc1ccc(S(=O)(=O)N(C)CC(=O)N2CCCC2)cc1OC	4	6	-3	53*	2
NC(=S)n1[nH]c(-c2ccc([N+](=O)[O-])cc2)c(N=Nc2cccc([N+](=O)[O-])c2)c1=O	15	-5	-3	81*	2
COc1ccc(CCNC(=O)c2ccc3c(c2)SC2=NS(=O)(=O)CCN23)cc1	1	9	-1	38	6
Cc1cc(C)c2cc3c(N)c(C(=O)Nc4c(C)[nH]c(=O)[nH]c4=O)sc3nc2c1	-2	155*	6	-2	-24
COC(=O)[C@H](CC(C)C)N1Cc2nnn(Cc3ccccc3)c2-c2cc(F)ccc2S1(=O)=O	nt	nt	nt	nt	2
Cc1ccc(O)c(C(=O)c2cc(C#N)c(=O)n(Cc3ccccc3)c2)c1	-4	-2	-1	25	-5
CCOC(=O)c1cccc(NC(=O)CN(C)S(=O)(=O)c2ccc(C)c(C)c2)c1	nt	nt	nt	nt	12
CC(C)(C)c1ccc(-c2nnc(SCc3cccc4ccccc34)n2Cc2ccco2)cc1	nt	nt	nt	nt	27
COc1ccc(N2CCC(CNC(=O)Nc3ccc(Cl)cc3)C2)cc1 (stereo not drawn)	-8	24	-1	52*	-8
COC(=O)Cc1c(C)c2ccc(OCC(=O)N(C)C)cc2oc1=O	-2	5	3	51*	-62
Cc1ccc(S(=O)(=O)/N=C2\C(=O)c3ccccc3C([O-])=C2n2cc[n+](CCC(C)C)c2)cc1	-5	-3	0	42	nt
NC(N)=NCCCS(=O)(=O)Nc1ccc(Nc2c3ccccc3nc3cc([N+](=O)[O-])ccc23)cc1	nt	51*	nt	nt	-15
COc1ccccc1C1N(c2ccc(Cl)cc2)C(=O)C2CCCN21 (stereo not drawn)	-1	1	-3	-8	-4
COc1cccc(CNCCc2c[nH]c3ccccc23)c1OCc1ccccc1	6	5	1	60*	0
SMILES	BJeLR viability	MazF activator	SARS 3CLpro inh	VHR inh abs	CCHF vOTU inh
COc1ccccc1N1CCN(S(=O)(=O)c2ccc3c(c2)CCC(=O)N3)CC1	nt	nt	nt	nt	0
C/C(=N/NC(=O)c1cc(-c2cccc([N+](=O)[O-])c2)n[nH]1)c1ccc(Cl)cc1	1	56*	-2	7	3
Cc1ccc(N=Nc2[nH]c3ccccc3c2O)cc1	3	564*	2	-8	-14
Cc1cc(NC(=O)/C(C#N)=C\c2ccc(-c3ccc(SC(F)F)cc3)o2)n(-c2ccccc2)n1	nt	432*	nt	nt	-16
O=[N+]([O-])c1ccc(/C=[N+](\[O-])CCO)o1	-1	-6	-2	53*	26
FC(F)(F)c1ccccc1Cn1ccc2ccc(-c3ccc4ccn(Cc5ccccc5C(F)(F)F)c4c3)cc21	nt	nt	nt	nt	8
N#Cc1ccc(-c2cccs2)nc1SCc1cccnc1	51*	1	1	-7	-22
Cc1ccc(NC(=S)N2CCC(NC(=O)c3cccc(F)c3)CC2)cc1	-12	0	2	55*	5
Cc1ccc2c(c1)-c1c(cnn1CC(=O)NCCc1cccc(F)c1)CO2	nt	nt	nt	nt	-1
Cc1ccc2sc(-c3ccc(NC(=O)CCN4C(=O)c5ccccc5C4=O)cc3)nc2c1	0	nt	2	54*	-19
CC1CCC(NC(=O)CCC(=O)N2CC(C)Oc3ccccc32)CC1 (stereo not drawn)	-5	2	1	9	6
COc1ccccc1CN1CCCC(CN(CCN(C)C)C(=O)c2ccc(C)cc2)C1 (stereo not drawn)	-6	12	-1	51*	-1
COCCN1C(=O)C2=C(C1=O)C1N(C)c3ccccc3[C@@]13C[C@@H](CO)N(C(=O)CCC(=O)OC)C3=N2 (stereo partly drawn)	nt	nt	nt	nt	-1
COC(=O)c1ccc(/C=C2\CCn3c2nc2cc(C(=O)O)ccc2c3=O)cc1	3	21	-1	-9	nt
FC(F)(F)c1nnc2c(Sc3ccccc3)nc3ccc(Cl)cc3n12	62*	5	4	44	-3
CCOC(=O)C1=C(C)N(CC(C)C)C(=O)/C1=C\c1cccs1	-7	59*	-3	5	-4
Cc1cc(NC(=O)CC(C)C)c(=O)n(Cc2c(F)cccc2Cl)c1	8	5	0	54*	10
CC1(C)CC(=O)C(C(O)c2cccc([N+](=O)[O-])c2)C(C)(C)N1 (stereo not drawn)	4	1	-1	51*	-18
CCCCCCNC(=O)C(C#N)c1nc2ccccc2nc1N1CCOCC1 (stereo not drawn)	-1	577*	-5	28	-13
O=C(N/N=C/c1cccs1)c1cccc(S(=O)(=O)Nc2ccc(Cl)cc2)c1	-3	3	-2	8	-1
C/C(=N\Nc1ncnc2sc(C)c(C)c12)c1ccccn1	80*	-61	-6	13	22
CCC(C)OC(=O)c1cc(C)nc2c(Br)cc(Br)cc12 (stereo not drawn)	-5	-3	0	58*	12
O=S(=O)(c1ccc(F)cc1)N1CCC(c2nc3ccccc3o2)CC1	nt	nt	nt	nt	2
CCC(C)[C@H](NC(=O)[C@H](Cc1ccccc1)NC(=O)OC(C)(C)C)C(=O)NCc1ccccc1Br (stereo partly drawn)	nt	nt	nt	nt	12
CCC[C@@H](CNC)NC[C@H](Cc1ccccc1)NCCCCc1ccccc1	5	16	0	29	3
CC(C)(C)OC(=O)/C=C/[C@@H](CCCCl)Sc1ccc(C(C)(C)C)cc1	nt	nt	nt	nt	3
COc1ccc(OCC(O)COc2ccc(C(=O)O)cc2)cc1 (stereo not drawn)	-10	11	0	51*	-4
CCOc1ccc(NC(=O)CN2CCCN(c3ccc(OC)cc3)CC2)cc1	nt	nt	nt	nt	1
Oc1ccccc1C=Nn1c(-c2ccccc2F)n[nH]c1=S	nt	nt	nt	nt	20

Screens (PubChem)
